Results as given in PubChem BioAssay (EPA / NIEHS).
Where “and” joins values, the source holds several entries; their conditions need not be identical. Equal values may be shown once. Some compounds were tested as several samples or in several runs, with calls that do not always agree. Calls of active or inactive are those of the source. The calls were made as follows: active = hit-call score of the fitted dose curve at least 0.9, where 1 is the maximum; inactive = score below 0.9.

read-out: Interleukin-1 alpha (IL1a), IL1A (gene 3552); test: BSK_BE3C_IL1a: BioMAP Diversity Plus: BE3C Assay for Interleukin-1 alpha (IL1a) Biomarker Activity (AID 2283016); conditions: primary human bronchial epithelial cells; actives raise or lower the signal
Procedure: BSK_BE3C is a cell-based, multiplexed-readout assay that uses bronchial epithelial cell, a human lung primary cell, with measurements taken at 24 hours after chemical dosing in a 96-well plate.BSK_BE3C_IL1a is an assay component measured in the BSK_BE3C assay. It measures IL-1a antibody related to regulation of gene expression using ELISA technology.Data from the assay component BSK_BE3C_IL1a was analyzed into 1 assay endpoint. This assay endpoint, BSK_BE3C_IL1a, was analyzed with bidirectional fitting relative to DMSO as the negative control and baseline of activity. Using a type of binding reporter, gain or loss-of-signal activity can be used to understand changes in the signaling as they relate to the gene IL1A. Furthermore, this assay endpoint can be referred to as a primary readout, because this assay has produced multiple assay endpoints where this one serves a signaling function. To generalize the intended target to other relatable targets, this assay endpoint is annotated to the cytokine intended target family, where the subfamily is interleukins.
The levels of cell surface (or secreted, indicated by the prefix "s") biomarker endpoints were measured by ELISA. Overt cytotoxicity to cells in confluent adherent cultures (all systems other than the BT system) was assessed by measuring total protein levels using sulforhodamine B (SRB) staining in parallel cultures at the time of biomarker measurements, indicated as SRB endpoints. For proliferation assays for adherent cell types, individual cell types are cultured at sub-confluence and relative cell numbers quantified by SRB staining at time points optimized for each system (48 h: 3C and CASM3C systems; 72 h: BT and HDF3CGF systems; 96 h: SAg system). SRB was performed by staining cells with 0.1% SRB after fixation with 10% TCA and reading wells at 560 nm.Viability and proliferation of PBMC (T cells) was quantified by Alamar Blue reduction for the SAg and BT systems. For PBMC viability (referred to as PBMC Cytotoxicity within the assay endpoint names), cells were plated (75,000/well in a 96-well plate) and then chemical samples added for 1 h before addition of activators, SEB and TSST-1 (20 ng/mL final concentration each). Cells were incubated for 90 h. Then, Alamar Blue (20 uL/well) (Invitrogen, Cat DAL1100) was added for 6 h, and the plates were read with a fluorescence microplate reader at 546/580 nm (excitation/emission). For PBMC proliferation, cells were plated and activated as above but incubated for only 16 h prior to addition of Alamar Blue. Plates were read after 6 h.

**Q.** `NCC(F)(F)C(F)(F)C(F)(F)C(F)(F)C(F)(F)C(F)(F)C(F)(F)F` was tested. Which outcome did it give?
**A.** Its outcome is “inactive”.

**Q.** For `NC(=O)N1C(=O)C(C(=O)c2cc(Cl)cs2)c2cc(F)c(Cl)cc21` (stereo not given), which AC50 is on record?
**A.** Its AC50 is 7.87 µM (active).

**Q.** With `O=C(OCCOCCOC(=O)c1ccccc1)c1ccccc1` as the compound, how does the outcome read?
**A.** Its outcome is “inactive”.

**Q.** `CCCOC(=O)c1ccc(O)cc1` was tested. Which outcome did it give?
**A.** Its outcome is “inactive”.

**Q.** How did the outcome turn out when `CCCCC(CC)COC(=O)CCCCC(=O)OCc1ccccc1` (stereo not given) was run?
**A.** The outcome was “inactive”.

**Q.** How did the outcome turn out when `CC(C)(C)CC(C)(C)c1ccc(O)c(-n2nc3ccccc3n2)c1` was run?
**A.** The outcome was “inactive”.

**Q.** How did the outcome turn out when `CC(C)CCCCCCOC(=O)CCCCC(=O)OCCCCCCC(C)C` was run?
**A.** Its outcome is “inactive”.

**Q.** Which outcome does the source give for `Cc1cc(C)c(O)c(C)c1` here?
**A.** Its outcome is “inactive”.

**Q.** Which outcome does the source give for `NC(=O)N(O)[C@@H]1C=C[C@H](Oc2cccc(Oc3ccc(F)cc3)c2)C1` here?
**A.** Its outcome is “inactive”.

**Q.** `CC(=O)CC(C)(C)O` was tested. Which outcome did it give?
**A.** The outcome was “inactive”.

**Q.** `COCC(C)OCC(C)O` (stereo not given) was tested. Which outcome did it give?
**A.** Its outcome is “inactive”.

**Q.** `c1ccc2cc3c(ccc4ccccc43)cc2c1` was tested. Which outcome did it give?
**A.** The outcome was “inactive”.

**Q.** How did the outcome turn out when `O=c1c(-c2ccc(O)cc2)coc2cc(O)ccc12` was run?
**A.** The outcome was “inactive”.

**Q.** With `Oc1cc2ccccc2c2ccccc12` as the compound, how does the AC50 read?
**A.** Its AC50 is 17.7 µM (active).

**Q.** Which results are given for `OCCC(F)(F)C(F)(F)C(F)(F)C(F)(F)C(F)(F)C(F)(F)C(F)(F)C(F)(F)F`?
**A.** AC50: 18.2 µM (active) and 18.6 µM (active); outcome: inactive

**Q.** With `CN(C)C=O` as the compound, how does the outcome read?
**A.** Its outcome is “inactive”.

**Q.** How did the outcome turn out when `O=C(O)c1ccccc1C(c1ccc(O)cc1)c1ccc(O)cc1` was run?
**A.** The outcome was “inactive”.

**Q.** Which AC50 does the source give for `CCN(CC)CCNc1ccc(CNC=O)c2sc3ccc(OC)cc3c(=O)c12` here?
**A.** The AC50 was 29.3 µM (active).

**Q.** `CCCCOCCO` was tested. Which outcome did it give?
**A.** The outcome was “inactive”.

**Q.** Which outcome does the source give for `CCCCCCCCC(=O)O` here?
**A.** Its outcome is “inactive”.

**Q.** For `CC(=O)NC1(c2cccc(F)c2)CCN(CC[C@@]2(c3ccc(Cl)c(Cl)c3)CN(c3ccccc3)C(=O)CO2)CC1`, which outcome is on record?
**A.** The outcome was “inactive”.

**Q.** Which outcome does the source give for `CC(C)(C)c1cc(C(C)(C)C)c(O)c(C(C)(C)C)c1` here?
**A.** The outcome was “inactive”.

**Q.** `O=[N+]([O-])c1ccc(O)cc1` was tested. Which outcome did it give?
**A.** Its outcome is “inactive”.

**Q.** Which outcome does the source give for `CC[C@H](C)[C@@H](C(=O)O)n1sc2ccccc2c1=O` here?
**A.** The outcome was “inactive”.

**Q.** Which AC50 does the source give for `CCCOc1sc(C(=O)N2CCC(c3cc(CN)ccc3F)CC2)c(C)c1Br` here?
**A.** The AC50 was 5.86 µM (active).

**Q.** With `CC#C[C@]1(O)CC[C@H]2[C@@H]3CCC4=CC(=O)CCC4=C3[C@@H](c3ccc(N(C)C)cc3)C[C@@]21C` as the compound, how does the AC50 read?
**A.** The AC50 was 32.1 µM (active).

**Q.** `CCOC(=O)CC(O)(CC(=O)OCC)C(=O)OCC` was tested. Which outcome did it give?
**A.** The outcome was “inactive”.

**Q.** How did the outcome turn out when `CCc1nn(C2CCCCC2)c2cc(C3(C#N)CCC(C(=O)O)CC3)ccc12` (stereo not given) was run?
**A.** Its outcome is “inactive”.

**Q.** With `OC1CCCCC1` as the compound, how does the outcome read?
**A.** Its outcome is “inactive”.

**Q.** With `CC1=C(/C=C/C(C)=C/C=C/C(C)=C/C(=O)O)C(C)(C)CCC1` as the compound, how does the outcome read?
**A.** Its outcome is “inactive”.

**Q.** `CCCCC(CC)COC(=O)CCCCC(=O)OCC(CC)CCCC` (stereo not given) was tested. Which outcome did it give?
**A.** The outcome was “inactive”.

**Q.** With `CCCCCCCCOC(=O)CCCCCCCCC(=O)OCCCCCCCC` as the compound, how does the outcome read?
**A.** Its outcome is “inactive”.

**Q.** With `CCC(=C(c1ccc(O)cc1)c1ccc(OCCN(C)C)cc1)c1ccccc1` as the compound, how does the AC50 read?
**A.** Its AC50 is 9.53 µM (active).

**Q.** Which outcome does the source give for `CCCCCCCC(=O)O` here?
**A.** The outcome was “inactive”.

**Q.** With `CCCCCCCCCCCCN1CCCC1=O` as the compound, how does the AC50 read?
**A.** The AC50 was 33.2 µM (active).

**Q.** `OCCC(F)(F)C(F)(F)C(F)(F)C(F)(F)C(F)(F)C(F)(F)F` was tested. Which outcome did it give?
**A.** Its outcome is “inactive”.

**Q.** Which AC50 does the source give for `Cc1oc(-c2ccccc2)nc1CCOc1ccc(C[C@H](Nc2ccccc2C(=O)c2ccccc2)C(=O)O)cc1` here?
**A.** Its AC50 is 5.44 µM (active).

**Q.** With `Cc1cc(CCN2CCN(c3nsc4ccccc34)CC2)cc2c1NC(=O)CC2(C)C` as the compound, how does the AC50 read?
**A.** Its AC50 is 30.5 µM (active).

**Q.** For `C[C@@H]1C[C@H]2[C@@H]3CCC4=CC(=O)C=C[C@]4(C)[C@@]3(F)[C@@H](O)C[C@]2(C)[C@@]1(O)C(=O)COP(=O)(O)O`, which outcome is on record?
**A.** The outcome was “inactive”.
